SMILES strings stand for the structures. Active and inactive are the calls of the source. Unless noted, no rule for the calls is given here.

Test [1] concerns Wnt5a (protein binding on small-molecule microarray). In words: small molecules binding Wnt5a protein – biophysical, small-molecule microarray, 635/667 nm fluorescence, primary screen (AID 1142).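 Also: fluorescence read at 667 nm with signal to noise per printed feature.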 The note with it: 635 nm fluorescence, higher = more signal.
Test [2] can be described thus: ATP-based viability of Huh7 replicon cells – cell-based, CellTiter-Glo luminescence, basal, 48 h, cytotoxicity control for HCV replication inhibitor project, primary screen (AID 1143).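 Also: Huh7 hepatoma cells carrying a hepatitis C replication reporter with no stimulus; test concentration not given here.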 The note with it: higher = more signal, called active from +8 up or from −8 down.
Test [3] is described as follows: Pseudomonas biofilm growth suppression – PAO1 strain, BacTiter-Glo luminescence, LB-PBS, primary screen (AID 1144). The following applies: P. aeruginosa PAO1 biofilm, 12 h, higher = more signal.
A short description of test [4]: basal CRE-LacZ reporter activity in PC12 – cell-based, unstimulated, primary screen (AID 1145). The following applies: no forskolin, luminescence, 4.5 h, higher = more signal, called active from +8 up or from −8 down.
A short description of test [5]: forskolin-driven CRE-LacZ activity in PC12 – cell-based, CRE-LacZ reporter, forskolin-stimulated, primary screen (AID 1146).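 Also: PC12 cells with 6xCRE LacZ reporter stimulated by forskolin 10 µM; beta-galactosidase reporter signal reflecting CREB driven transcription.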 The note with it: luminescence, 4.5 h, higher = more signal, called active from +8 up or from −8 down.
The target of test [6] is Streptavidin (Streptomyces avidinii) (UniProt P22629). In words: compounds binding control protein streptavidin – biophysical, small-molecule microarray, 635/667 nm fluorescence, artefact control for SMM compound annotation, primary screen (AID 1147).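 Also: signal reflects streptavidin binding to arrayed compounds as a control protein.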 The following applies: higher = more signal.
Test [7] is described as follows: probe aInhba binding on compound microarray – biochemical, small-molecule microarray, 635/667 nm fluorescence, primary screen (AID 1148).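 Also: score merges 667nm spot fluorescence with signal-to-noise for antibody binding to printed compounds.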 The following applies: higher = more signal.
In test [8] the target is Torsin-1A (Homo sapiens) (UniProt O14656). Briefly: TOR1A wild-type binding on microarray – cell lysate, small-molecule microarray, lysate, 635/667 nm, primary screen (AID 1149). The following applies: COS7 hTOR1A-WT lysate, 635 nm fluorescence, higher = more signal.
For test [9] the target is unchanged. Briefly: torsin A mutant lysate binding on microarrays – cell lysate, small-molecule microarray, COS7 lysate, 635/667 nm fluorescence, primary screen (AID 1150).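 Also: score pools 667 nm emission and signal to noise measuring lysate protein binding.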 The following applies: COS7 hTOR1A mutant lysate, 635 nm fluorescence, higher = more signal.
Test [10] concerns Sonic hedgehog protein (Shh). In words: Sonic hedgehog microarray binding compounds – biochemical, small-molecule microarray, 635/667 nm fluorescence, primary screen (AID 1151).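 Also: Shh protein binding to compounds spotted on small-molecule microarray slides; score combines spot fluorescence intensity with signal-to-noise across triplicate slides.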 The note with it: 635 nm fluorescence, higher = more signal.

Torsin-1A (Homo sapiens), sequence (O14656 whole entry, looked up): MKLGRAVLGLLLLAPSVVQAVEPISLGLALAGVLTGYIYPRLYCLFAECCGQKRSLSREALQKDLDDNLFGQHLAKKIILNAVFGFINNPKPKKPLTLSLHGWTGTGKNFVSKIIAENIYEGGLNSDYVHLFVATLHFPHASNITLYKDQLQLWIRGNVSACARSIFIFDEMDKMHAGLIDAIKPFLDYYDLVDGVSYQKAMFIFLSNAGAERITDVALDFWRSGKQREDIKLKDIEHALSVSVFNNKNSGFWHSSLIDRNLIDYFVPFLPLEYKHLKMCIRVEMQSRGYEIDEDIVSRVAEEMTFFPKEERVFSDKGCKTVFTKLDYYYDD
Streptavidin (Streptomyces avidinii), sequence (P22629 whole entry, looked up): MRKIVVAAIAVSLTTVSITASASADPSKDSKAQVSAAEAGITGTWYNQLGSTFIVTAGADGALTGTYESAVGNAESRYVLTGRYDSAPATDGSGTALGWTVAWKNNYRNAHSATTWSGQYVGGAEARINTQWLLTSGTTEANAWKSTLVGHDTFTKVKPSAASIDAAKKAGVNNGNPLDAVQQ

For `C=CCC(OC(C)=O)[C@@H]1[C@@H](N(Cc2cc3ccccc3o2)C(=O)c2ccc(C)cc2)c2cc(OCCCO)ccc2N1C(=O)c1ccc(-c2ccccc2)cc1` (stereo not given in full), the composite z-score in test [1] was -0.221; in [6] it was 0.0073; in test [7] it was 0.295; in the test with Torsin-1A (Homo sapiens) [8], 0.308; in the test with Torsin-1A (Homo sapiens) [9], -0.264; in [10] it was 0.158. Also, the z-score in test [2] is -2.92 (inactive); in [3], -2.16 (inactive); in test [4] it was 2.76 (inactive); in test [5] it was -1.12 (inactive).
For `C=C(CCCC)C(=O)CC[C@H](OC(C)=O)c1ccc(CO)o1`, the composite z-score in test [1] is 0.0631; in test [6], -0.264; in test [7], -0.0427; with Torsin-1A (Homo sapiens) [8], -0.423; with Torsin-1A (Homo sapiens) [9] it was 0.794; in [10], 1.99. Moreover, the z-score in test [2] was -3.11 (inactive); in test [3] it was -0.312 (inactive); in test [4], 0.508 (inactive); in test [5], -0.79 (inactive).
For `CCCNC(=O)[C@@]1(C)c2ccccc2C(=O)N(Cc2cc(C(F)(F)F)cc(C(F)(F)F)c2)[C@H]1c1ccc(CO)cc1`, the composite z-score in test [1] is -0.332; in [6] it was -0.974; in [7] it was -0.128; with Torsin-1A (Homo sapiens) [8], -0.0659; in the test with Torsin-1A (Homo sapiens) [9], -0.216; in [10] it was 0.103. Further, the z-score in test [2] is -5.52 (inactive); in test [3], -0.889 (inactive); in test [4] it was 0.0548 (inactive); in [5], 0.532 (inactive).
As for `COCCCNC(=O)[C@@]1(Sc2ccc(C)cc2)CC(=O)N(Cc2ccccc2)[C@@H]1c1ccc(CO)cc1`, the composite z-score in test [1] was -0.114; in [6] it was -0.82; in test [7], -0.0193; with Torsin-1A (Homo sapiens) [8], 0.366; with Torsin-1A (Homo sapiens) [9], -0.607; in [10] it was -0.168. The z-score in test [2] was 0.101 (inactive); in test [3] it was -0.578 (inactive); in test [4] it was -0.438 (inactive); in [5], 0.579 (inactive).
In the case of `C=C(C(=O)CC[C@@H](OC(=O)c1cccnc1)c1ccc(OCCO)cc1)C(C)C`, the composite z-score in [1] is 0.725; in test [6] it was -0.136; in [7], -0.128; with Torsin-1A (Homo sapiens) [8], 0.0998; with Torsin-1A (Homo sapiens) [9], 0.97; in test [10], 1.58. The z-score in test [2] was -8.32 (active); in test [3], 0.118 (inactive); in test [4] it was 20 (active); in test [5], 0.12 (inactive).
With `CCCCN1CC=CC23O[C@@H]4/C=C\CCCOC(=O)C4[C@H]2C(=O)N(C(C)CO)[C@@H]3C1=O` (stereo not given in full), the composite z-score is -0.286 in test [1]; -0.559 in [6]; -0.05 in test [7]; -0.534 with Torsin-1A (Homo sapiens) [8]; -0.804 with Torsin-1A (Homo sapiens) [9]; 0.732 in test [10]. For the same compound, the z-score was 0.33 (inactive) in [2], -1.35 (inactive) in [3], -0.907 (inactive) in test [4] and -0.679 (inactive) in test [5].
Turning to `CN(C)CCCCCCNC(=O)[C@@H]1C[C@@H]2C(=O)N[C@@H](Cc3ccccc3)C(=O)N2[C@@H]1c1cccc(OCCO)c1`, the composite z-score in test [1] is 0.154; in test [6], 0.0978; in test [7], -0.0209; in the test with Torsin-1A (Homo sapiens) [8] it was 1.15; with Torsin-1A (Homo sapiens) [9] it was 0.885; in [10], 1.28. Further, the z-score was 0.59 (inactive) in [2], 0.0305 (inactive) in test [3], -0.122 (inactive) in [4] and -1.29 (inactive) in test [5].
`COC(=O)[C@@]1(Cc2ccc(OC)cc2)[C@H]2c3cc(C(=O)N(C)C)n(Cc4ccc(OC)c(OC)c4)c3C[C@H]2CN1C(=O)c1ccccc1`: the composite z-score was 0.171 in test [1]; 1.67 in test [6]; 0.55 in test [7]; 0.258 with Torsin-1A (Homo sapiens) [8]; 1.17 in the test with Torsin-1A (Homo sapiens) [9]; -0.521 in test [10]. For the same compound, the z-score is -2.97 (inactive) in test [2], 0.437 (inactive) in [3], 0.583 (inactive) in test [4] and 0.292 (inactive) in test [5].
For the compound `O=C1O[C@H](c2ccccc2)[C@H](c2ccccc2)N2[C@H]1[C@@H](C(=O)NC[C@H](O)c1ccccc1)[C@]1(C(=O)Nc3ccc(C#CC4=CCCCC4)cc31)[C@H]2c1ccc(O)cc1`, the composite z-score is 0.688 in [1]; 0.758 in [6]; 0.121 in [7]; 0.769 with Torsin-1A (Homo sapiens) [8]; 1.08 with Torsin-1A (Homo sapiens) [9]; 1.51 in test [10]. Also, the z-score was -5.36 (inactive) in [2], -0.354 (inactive) in test [3], -0.602 (inactive) in [4] and -0.912 (inactive) in test [5].
For `O=C1C2C=CC(C(O)c3ccc(B(O)O)cc3)N(Nc3ccc([N+](=O)[O-])cc3)C2C(=O)N1c1ccccc1` (stereo not given), the composite z-score in test [1] worked out at 0.263; in test [6] it was 0.759; in test [7], 0.0785; in the test with Torsin-1A (Homo sapiens) [8] it was 0.363; in the test with Torsin-1A (Homo sapiens) [9], 0.286; in [10] it was 0.221. In addition, the z-score is -0.307 (inactive) in [2], -0.0903 (inactive) in test [3], -1.07 (inactive) in test [4] and -2.26 (inactive) in test [5].
Turning to `CCCNC(=O)[C@@]1(C)c2ccccc2C(=O)N(Cc2cc(F)cc(C(F)(F)F)c2)[C@H]1c1ccc(CO)cc1`, the composite z-score in test [1] was -0.283; in test [6], -0.767; in [7], -0.175; with Torsin-1A (Homo sapiens) [8], -2.08; with Torsin-1A (Homo sapiens) [9], 0.779; in test [10], 0.011. The z-score in [2] was -3.38 (inactive); in test [3] it was -1.09 (inactive); in test [4], 0.208 (inactive); in [5], -0.173 (inactive).
For `COCCOC(=O)N1C(=O)[C@@]2(c3cc(C#CC4=CCCCC4)ccc31)[C@H](C(=O)N1CCN(c3ncccn3)CC1)[C@H]1C(=O)O[C@H](c3ccccc3)[C@H](c3ccccc3)N1[C@@H]2c1ccc(OCCO)cc1`, the composite z-score in test [1] amounted to 0.572; in test [6] it was 0.832; in test [7], 0.471; in the test with Torsin-1A (Homo sapiens) [8] it was 0.804; with Torsin-1A (Homo sapiens) [9], 0.606; in test [10] it was 1.04. For the same compound, the z-score is -0.922 (inactive) in test [2], -0.38 (inactive) in test [3], -1.57 (inactive) in [4] and -0.0728 (inactive) in [5].
For `Cc1ccc([C@H]2C(C(=O)O)=C[C@@H](C(C)C)N2S(=O)(=O)c2ccc(C)cc2)cc1`, the composite z-score in test [1] is -0.167; in [6], 0.946; in test [7], 0.0173; with Torsin-1A (Homo sapiens) [8], -0.165; with Torsin-1A (Homo sapiens) [9], 0.28; in [10], -0.542. Further, the z-score in test [2] was 0.0491 (inactive); in [3] it was 0.633 (inactive); in test [4] it was -0.424 (inactive); in test [5], 1.01 (inactive).
On to `COc1ccc(C#Cc2ccc3c(c2)[C@]2(C(=O)N3)[C@H](C(=O)N3CCc4cc(OC)c(OC)cc4C3)[C@H]3C(=O)O[C@H](c4ccccc4)[C@H](c4ccccc4)N3[C@@H]2c2ccc(OCCO)cc2)cc1`, for which the composite z-score in test [1] turned out to be 0.665; in [6] it was 1; in test [7], 0.136; in the test with Torsin-1A (Homo sapiens) [8] it was 0.947; with Torsin-1A (Homo sapiens) [9] it was 0.488; in test [10] it was 1.88. The z-score in test [2] is -0.763 (inactive); in test [3] it was -0.745 (inactive); in test [4], -0.258 (inactive); in test [5] it was -0.166 (inactive).

Values taken from PubChem BioAssay.
